# PubChem BioAssay (Tox21)
# The source made the active and inactive calls. Calls follow the shape of the dose curve; as a rule, active = well fitted inhibition curve with a large enough effect in the repeat runs (not every such curve was filed as active); inconclusive = weak or mixed curves; inactive = flat fitted curve, though single readings scatter.
# Biological target: Thyrotropin-releasing hormone receptor (Homo sapiens) (UniProt P34981)
# Assay: qHTS assay to identify small molecule antagonists of the thyrotropin-releasing hormone receptor (TRHR) signaling pathway (AID 1346877)
# Conditions: TRHR-HEK293, TRH-induced calcium fluorescence, antagonist mode; series mostly up to 51.3 µM
# How it was run: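 Overnight-plated (18 h, 37 °C) HEK293 cells expressing TRHR were dye-loaded 2 h, treated with compound, then stimulated with TRH at 1 nM final. Fluorescence intensity was captured every second for 3 min.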
# % is scaled to controls: 0 for no effect and ±100 for the full control effect.
# Chain of Thyrotropin-releasing hormone receptor (Homo sapiens) (P34981 whole entry, looked up): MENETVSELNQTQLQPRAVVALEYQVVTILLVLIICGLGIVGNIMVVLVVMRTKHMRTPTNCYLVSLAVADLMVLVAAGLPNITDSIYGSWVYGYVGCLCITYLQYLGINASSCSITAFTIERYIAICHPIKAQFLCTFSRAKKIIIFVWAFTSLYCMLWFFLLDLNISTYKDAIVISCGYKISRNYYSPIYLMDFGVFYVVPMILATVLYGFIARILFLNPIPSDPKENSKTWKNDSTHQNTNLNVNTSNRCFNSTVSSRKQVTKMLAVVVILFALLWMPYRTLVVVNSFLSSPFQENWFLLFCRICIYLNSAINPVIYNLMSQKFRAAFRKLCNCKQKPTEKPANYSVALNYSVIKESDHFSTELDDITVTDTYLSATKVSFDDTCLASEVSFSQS
SMILES,outcome,"activity, negative = inhibition"
CCCc1nn(C)c2c(=O)[nH]c(-c3cc(S(=O)(=O)N4CCN(C)CC4)ccc3OCC)nc12,inactive,
CCOC(=O)COc1cc(-n2ncc(C(F)(F)F)c(C)c2=O)c(F)cc1Cl,inactive,
CCC(=O)OCc1ccccc1,inactive,
CCN1C=CN(C)C1C (stereo not drawn),inactive,
C1CCC2(CCCCO2)OC1,inactive,
CCC(C(=O)NC(=O)NC(C)=O)c1ccccc1 (stereo not drawn),inactive,
CC(=O)N[C@H]1[C@H]([C@H](O)[C@H](O)CO)OC(C(=O)O)=C[C@@H]1N=C(N)N,inactive,
Cc1c(N)c(=O)n(-c2ccccc2)n1C,inactive,
CN(C)CCN(C)CCN(C)C,inactive,
CCCO[Si](OCCC)(OCCC)OCCC,inactive,
CN1CCC(=C2c3ccccc3CCc3cccnc32)CC1,inactive,
CCO[Si](OCC)(OCC)c1ccccc1,inactive,
COc1ccccc1OCC1CNC(=O)O1 (stereo not drawn),inactive,
Cc1coc2ccccc2c1=O,inactive,
CCCCCCCCCCCCSC,inactive,
C=CC(C)(CCC=C(C)C)OC(=O)CC (stereo not drawn),inactive,
CN1[C@@H]2CC[C@H]1CC(OC(=O)C(O)c1ccccc1)C2 (stereo partly drawn),inactive,
CC(C)C[C@@H](N)C(=O)O,,-3.99% [at 10.5 µM] (inactive)
CCOC(=O)C(=O)CCCCCCl,inactive,
CO[C@@]1(NC(=O)C(C(=O)O)c2ccc(O)cc2)C(=O)N2C(C(=O)O)=C(CSc3nnnn3C)CO[C@@H]21 (stereo partly drawn),inactive,
c1ccc2sc(SN3CCOCC3)nc2c1,inactive,
Cc1cccc(C)c1NC(=O)CC12CCCN1CCC2,inactive,
CCCCCC(=O)OCCc1ccccc1,inactive,
